Compound activity (PubChem)
A selection: hits, their analogues and other compounds. The true share with any hit is near 7.3%.
Vaccinia Venus: inhibitors of vaccinia virus (Venus reporter); Vaccinia virus Venus reporter expression, fluorescence; Potency, µM (top dose mostly 36.5 µM), usual class: inhibitors; 330,000 tested, 0.46% active; AID 720580; calls by dose curve; tested in A549 cells; note: nearly all actives have a fitted effect of over 30% in size
HCV inh: inhibitors of hepatitis C virus infection; Huh7.5.1 HCVcc-Cre infection, luciferase reporter, 44 h; Potency, µM (titrated, usually from 41.8 µM), usual class: inhibitors; 340,000 tested, 3.4% active; AID 651820; active = well fitted inhibition curve with a large enough effect; inconclusive = small, poorly fitted or top-dose-only effect, or another doubt; inactive = no such curve, though single readings can be large or run the other way
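Infectious HCV cell culture screen: compound-treated cells (1,000/well, pre-plated 4 h) are infected with HCVcc-Cre at roughly 0.5 moi and grown 44 h. Infection is quantified by luciferase signal after 15 min substrate incubation at room temperature.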
HCMV antiviral: inhibitors of human cytomegalovirus. HFF cells, HCMV-luciferase reporter, 72 h; active compounds read low. activity change, negative = inhibition, % at 57.5 µM. 410,000 tested, 4.5% active. AID 1259415; in the data active = activity change below about -60%; inconclusive = no clear call, values can overlap the other calls; inactive = above about -39%
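Compounds were evaluated in HFFs infected with an HCMV luciferase reporter virus (MOI 1 PFU/cell). Luciferase in lysates collected 72 h post infection served as the replication measure.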
VACV mCherry inh: inhibitors of vaccinia virus infection (mCherry reporter signal). Vaccinia virus mCherry reporter infection, fluorescence. Potency, µM (doses to about 36.5 µM), usual class: inhibitors. 310,000 tested, 0.63% active; calls by dose curve; tested in A549 cells; note: nearly all actives have a fitted effect of over 35% in size
FMDV antiviral: foot and mouth disease virus antiviral activity | FMDV antiviral cell-based qHTS | 410,000 tested, 1.2% active | Potency, µM (series often up to 57.9 µM), most hits filed as inhibitors | AID 1159524; calls by dose curve; tested in HEK293T cells; note: read-out not given here; nearly all actives have a fitted effect of over 45% in size
Hits are given with their value; i = inactive; ? = inconclusive; nt = no result given; ! = not active in a repeat; [ ] = dose if it differs, or a comment.

SMILES | Vaccinia Venus | HCV inh | HCMV antiviral | VACV mCherry inh | FMDV antiviral
CN1CCN(CCCNC(=O)c2ccc(Cn3c(=S)[nH]c4ccc(Br)cc4c3=O)cc2)CC1 | i | 7.9µM | i | i | i
Cc1ccc(S(=O)(=O)N2CCOC2CNC(=O)C(=O)NCCCN2CCOCC2)cc1 (configuration not stated) | nt | i | -61.2 | nt | i
Cn1c(=N)n(CC(O)c2ccco2)c2ccccc21 (configuration not stated) | i | i | i | i | i
C=CCn1c(SCC(=O)Nc2ccc(F)cc2)nc2ccccc2c1=O | nt | i | i | nt | i
COC(=O)c1cccc(N2C(=O)C[C@](Sc3ccc(OC)cc3)(C(=O)N(C)C)[C@H]2c2ccc(OC)cc2)c1 | nt | nt | i | nt | nt
C/C(CCC1CC(C)(C)OC1=O)=N\NC(N)=S (configuration not stated) | ? | i | -93.1 | ? | i
O=C(Nc1nc(-c2ccccn2)cs1)c1ccc(Br)s1 | nt | 2.24µM | -98.6 | nt | i
O=C1CCCC2=C1C1c3ccccc3C(=O)N1c1ccc(C(=O)c3ccccc3)cc1N2 (configuration not stated) | i | ? | -76 | i[1.46 µM] | i
COc1ccc(CCNC(=O)COc2ccc(S(=O)(=O)NC3CCCCC3)cc2Cl)cc1OC | i | ? | -62 | i | i
Cc1sc2ncnc(N3CCC(C(=O)Nc4cc(S(C)(=O)=O)ccc4Cl)CC3)c2c1C | i | ? | i | i | ?
CC1CC(C)CC(C)C(O)C(C#N)=CC=CCC(C2CCCC2C(=O)O)OC(=O)CC(O)C(C)C1 (configuration not stated) | 1.12µM | ? | -97.4 | ? | ?
O=C(Nc1nnc(SCc2ccc(F)cc2)s1)c1ccccn1 | ? | ? | -98.5 | ? | i
COCCN(C(=O)CSc1nnc2cc(C)c3ccccc3n12)c1c(N)n(Cc2ccccc2)c(=O)[nH]c1=O | i | i | -93.7 | i | i
CCc1ccc(C(=O)NC2=NC(c3cc(OC)ccc3OC)CC(=O)N2)cc1 (configuration not stated) | i | nt | i | i | i
CN(c1ccc(Cl)cc1)S(=O)(=O)c1nnc(NC(=O)C2CCCCC2)s1 | i | nt | i | i | i
CC(C)NC(=O)N1[C@H](c2cccs2)[C@@H](C)C(=O)[C@@H](C)[C@@H]1c1cccs1 | i | nt | i | i | i
Cc1cc(=O)oc2cc(NC(=O)c3cc([N+](=O)[O-])ccc3N3CCOCC3)ccc12 | i | 10µM | ? | i | i
COc1ccc(C/C(N)=N/n2cnnc2)cc1Cl | i | i | i | nt | i
O=C(COc1ccc2c(c1)oc(=O)c1ccccc12)NCCCN1CCOCC1 | nt | ? | i | nt | i
Fc1cccc(CNCCc2c[nH]c3ccccc23)c1 | nt | i | i | nt | i
COc1ccc(OC)c(CCNC(=O)CCn2c(=O)c3cccn3c3cccnc32)c1 | i | nt | ? | i | i
C[C@H](CCC(=O)NCC(=O)O)C1CC[C@H]2[C@H]3C(C[C@H](O)[C@]12C)[C@@]1(C)CC[C@@H](O)C[C@H]1C[C@H]3O (some centres not stated) | i | nt | nt | i | i
CC[C@]1(C(=O)OC)[C@H]2C(=O)N(C)C(=O)[C@H]2[C@H]2CN=C(SCc3ccc(Cl)cc3)N21 | i | i | i | i | i
CCN(CC)CCOC(=O)c1ccc(NC(=O)CCCN2C(=O)/C(=C\c3cccs3)SC2=S)cc1 | nt | 10µM | i | nt | i
Cc1ccc(C2NC(c3ccc4c(c3)OCO4)=CC(c3cc(Br)ccc3O)N2)cc1 (configuration not stated) | i | nt | nt | i | nt
SMILES | Vaccinia Venus | HCV inh | HCMV antiviral | VACV mCherry inh | FMDV antiviral
Cc1nc2ccccc2n1CCc1nc2c3ccccc3nc(SCc3cccc(F)c3)n2n1 | ? | nt | i | ? | i
COc1cc(-c2nc3ccc(C)cn3c2NCc2ccccc2)ccc1SC1CCCCC1 | i | i | i | i | ?
Cc1cc(Cl)c(S(=O)(=O)N2CCN(c3ccccn3)CC2)cc1OCC(=O)NC1CCCCC1 | nt | 10µM | -77 | nt | 22µM
O=C(c1ccco1)C(O)c1ccco1 (configuration not stated) | i | i | -62 | i | i
CC(C)[C@H](NC(=O)CNC(=O)OC(C)(C)C)C(=O)N[C@H](C=O)C(C)C | i | nt | nt | i | i
Cc1ccc(C)c(NC(=O)c2cc(-c3ccccc3)nn2-c2ccccc2)c1 | i | 11.2µM | ? | i | ?
CCOC(=S)SCC(=O)Nc1ncc(C)s1 | i | ? | i | ? | 25µM
COc1ccc(CN(C)CC2CCCN(CCc3ccc(Cl)cc3)C2)cc1OC (configuration not stated) | i | 10µM | i | i | i
COc1ccccc1N1CCN(C(=O)c2sc3nc(-c4ccccc4)cn3c2C)CC1 | ? | 11µM! | i | ? | nt
O=C(O)CN1C(=O)C=CC1=O | i | nt | i | i | i
CN(C)C(=O)N1CCC(C(=O)NCc2ccc(F)cc2Cl)CC1 | i | i | ? | i | nt
COc1ccc(C2C3=C(CC(C)(C)CC3=O)Oc3ncn(Cc4ccco4)c(=N)c32)cc1 (configuration not stated) | nt | ? | i | nt | 28.2µM
O=C(Nc1ccccc1F)c1ccc(CSc2ccccc2)o1 | nt | i | i | nt | i
COc1cc(CNCCN2CCOCC2)ccc1OCc1ccccc1Cl | i | ? | i | i[1.46 µM] | i
O=c1oc2ccccc2cc1-c1csc(Cc2nc(-c3ccc(Cl)cc3)cs2)n1 | i | ? | -96.1 | i | ?
CCN(CC)CCCn1c(=S)[nH]c2cc(Cl)ccc2c1=O | nt | 7.1µM | i | nt | i
NC(=S)N/N=C\c1ccccc1OCc1ccccc1 | 2.51µM | ? | i | ? | i
C1=C(CN2CCOCC2)COc2c1cccc2OC[C@@H]1CNCCO1 | nt | nt | nt | nt | i
Cc1cc(C)c2c(CN3CCN(Cc4ccccc4)CC3)cc(=O)oc2c1 | nt | ? | -62 | nt | i
Cc1ccccc1CC1C(=O)Nc2ccc(Br)cc21 (configuration not stated) | i | nt | ? | i | i
O=C1C=C(Nc2ccccc2)C(=O)c2ccccc21 | ? | i | i | i | i
O=C(CCC1N=C2c3ccccc3N=C(SCc3ccc(F)cc3)N2C1=O)N1CCN(c2ccccc2)CC1 (configuration not stated) | i | nt | i | i | i
COc1ccc2cc(CNCCOCCOCCNCc3ccc4cc(OC)ccc4c3)ccc2c1 | ? | 4µM | -98 | ? | 40µM
CCN1CCN(C(=O)c2ccc3c(c2)N(Cc2cccc(Cl)c2)C(=O)c2ccccc2S3(=O)=O)CC1 | i | nt | -65 | i | i
Cc1ccc2c(c1C)OC(=O)CC2c1ccccc1 (configuration not stated) | i | i | i | i | i
Clc1ccccc1-c1nccc(NCCN2CCOCC2)n1 | nt | nt | nt | nt | i
